In PubChem BioAssay AID720553 (National Center for Advancing Translational Sciences (NCATS), 2013):
Hit rate of the full screen: of about 340,000 compounds, about 3,300 (0.97%) were called active. For the sample, actives were picked, then their nearest neighbours and some compounds at random. Values without a mark were called inactive.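 Rule for the calls: active = maximum activity change below -70%; inconclusive = maximum activity change from -70% to -50%; inactive = maximum activity change above -50%.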

tested on: Potassium voltage-gated channel subfamily H member 2, brain isoform KCNH2 3.1 (human); assay: qHTS for Inhibitors of KCHN2 3.1: Mutant qHTS; conditions: U2OS KCNH2 3.1, thallium flux FluxOr; stronger effect = lower value
Procedure, shortened: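 Measured as rate of thallium-driven FluxOr signal in transduced U2OS cells carrying the 3.1 channel, read kinetically for 2 min upon stimulation; values are rate constants scaled to DMSO control wells.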
% is set by controls: 0 for no effect and ±100 for the full control effect.

Structure (SMILES)	activity change
CN(CC#CCC(c1ccccc1)c1ccccc1)C(C)(C)C	-77% (active)
CCCCN(C(C)=O)c1ccc2c(c1)C1CC2CCN1Cc1ccccc1 (centres undefined)	0.966%
CNC(=O)C[C@H]1C(=O)N(c2ccc(OC)cc2)C[C@@H]1Cc1ccccc1	6.56%
CC1(C)Cc2cccc(OCC(N)=O)c2O1	-6.48%
COc1ccc(C(CNC(=O)c2ccc(OCc3cscn3)cc2)N2CCCC2)cc1 (centres undefined)	-4.07%
CN(C)CCN(C(=O)CN1C(=O)c2ccccc2C1=O)c1nc2cc3c(cc2s1)OCCO3	4.48%
Cc1c(CN2CCC(n3nccc3NC(=O)CCc3ccccc3)CC2)cnn1C	6.8%
CCN(C(=O)COC(=O)Cc1c(F)cccc1Cl)c1c(N)n(Cc2ccccc2)c(=O)[nH]c1=O	-102% (active)
N#CCCC(C#N)(c1cccnc1)N1CCOCC1 (centres undefined)	7.47%
C[C@@H]1CN([C@H](C)CO)C(=O)c2cc(Br)cnc2O[C@@H]1CN(C)Cc1cncnc1	6.02%
C[C@H]1NS(=O)(=O)c2cc(Cl)ccc2O[C@@H]1c1ccccc1	-5.74%
CC(=NNC(N)=O)C1CC2CCC1CC2 (centres undefined)	0.306%
COc1cc(-c2nnc(NC(=O)CS(=O)(=O)c3ccc(Cl)cc3)o2)cc(OC)c1OC	3.81%
CSc1ncnc2c1ncn2CCCNCC1CCCCC1	-15.7%
Cc1noc(C)c1NC(=O)N(C)C[C@@H]1Oc2cc(Br)ccc2S(=O)(=O)N([C@@H](C)CO)C[C@H]1C	-17.2%
CC(C)c1cc(C(=O)N(C)C2CCCN(Cc3ccccc3F)C2)n(C)n1 (centres undefined)	-13.2%
CCOC(=O)c1cc(-c2sc(NC(=O)c3ccccc3)nc2C)n(Cc2ccccc2)n1	-4.02%
COc1ccc(C(=O)NC2CC2)cc1OC1CCN(C/C=C/c2ccccc2)CC1	-96.9% (active)
CCOc1cc(/C=N/NC(=O)c2c(C)nc3ccc(Cl)cn23)ccc1O	6.54%
CC1(C)Cc2cccc(OCC(=O)NCc3ccccc3)c2O1	0.403%
CC(Sc1ccc(S(=O)(=O)N2CCN(C)CC2)cn1)C(=O)NC1CCCC(C)C1C (centres undefined)	-1.67%
c1ccc(Cn2nnc3c(NCC4CC4)ncnc32)cc1	-1.53%
COC(=O)C[C@H]1C[C@@H]2c3cc(N(C)C)ccc3O[C@@H]2[C@H](CO)O1	2.06%
CCCCCC(O)(CCN1CCCCC1)c1ccccc1 (centres undefined)	-102% (active)
COc1cccc(CNCCc2c[nH]c3ccccc23)c1OCc1ccccc1F	-1.51%
O=C(Nc1nncs1)c1ccccc1NS(=O)(=O)c1cccs1	-71.4% (active)
C=CCNC(=O)/C(=C\c1cccc([N+](=O)[O-])c1)NC(=O)c1ccccc1	-8.85%

Structure (SMILES)	activity change
COc1cccc(CC2(CO)CCCN(CC3=Cc4cc(OC)ccc4OC3)C2)c1 (centres undefined)	-14.2%
Cc1ccc([C@H]2N[C@]3(CCCN(CC4CCCCC4)C3=O)[C@H]3C(=O)N(Cc4ccccc4)C(=O)[C@@H]23)cc1	-5.04%
COc1ccc(Nc2nc(-c3ccccc3)cs2)cc1	-83.5% (active)
COc1ccc(NC(=O)c2cc(-c3ccc(C)o3)nc3ccccc23)cc1	-28.1%
O=C(NCc1ccccc1)C1CNCC(C(=O)NCc2ccccc2)C1 (centres undefined)	-3.07%
COc1ccc([C@H]2C[C@@H](n3cc(COC(=O)c4ccccc4)nn3)[C@H](O)CN2C(=O)c2cccs2)cc1	5.99%
Cc1ccc2c(c1)N(S(=O)(=O)c1cc(-c3cc(C)no3)ccc1C)CCO2	-82.2% (active)
CCCCC(=O)Nc1ccc(C(=O)NCCCn2ccnc2)cc1	4.23%
CC1CCN(C(=O)CSc2nnc(-c3ccco3)n2N)CC1	13.4%
O=NN(CCCl)C(=O)NCCc1cccc[n+]1[O-]	-3.54%
C[C@H](CO)N1C[C@H](C)[C@H](CN(C)C(=O)c2ccncc2)OCc2ccccc2-c2c(n(C)c3ccccc23)C1=O	-0.608%
CCCn1c(N)c(C(=O)CSc2nnc(Cc3cccs3)n2C2CC2)c(=O)[nH]c1=O	7.67%
C#CCOCCOCCOCCNc1nc(N2CCN(C(=O)[C@H](Cc3ccc(O)cc3)n3cc(C(N)CC(C)C)nn3)CC2)nc(N2CCN(C(=O)[C@H](CCC(=O)O)n3cc(C(N)[C@H](C)CC)nn3)CC2)n1 (some centres undefined)	-84.4% (active)
O=C1c2cccc3cccc(c23)C(=O)N1CCCCCc1n[nH]c(=S)o1	-159% (active)
O=C1c2ccccc2C(=O)c2c1cccc2N1CCN(CCO)CC1	-26.5%
Cc1nnc(SC(C)C(=O)c2c[nH]c3ccccc23)n1C1CC1 (centres undefined)	-8.46%
O=C(Nc1ccnn1C1CCN(Cc2cccc(OCCO)c2)CC1)C1CCCC1	5.49%
O=C(N/C(=C\c1ccc([N+](=O)[O-])cc1)C(=O)N1CCOCC1)c1cccc(Br)c1	-83.4% (active)
CCn1c(-c2cccnc2Cl)nc2cc(C)c(C)cc21	1.97%
O=C1CCC(=O)N1CCC(=O)N(C(=O)NC1CCCCC1)C1CCCCC1	-16.1%
Cc1ccc(C(=O)NC(C)c2ccccc2)cc1Br (centres undefined)	-9.99%
Cn1c(SCC(=O)N2CCOCC2)nnc1-c1ccc(NC(=O)c2ccccc2F)cc1	7.57%
COc1ccc(CN2C(=O)C(CC(=O)NCCCCc3ccccc3)CC(C(=O)N3CCOCC3)=C2C)cc1 (centres undefined)	-14.3%
O=C(CCc1ccccc1)Nc1ccnn1C1CCN(Cc2ccc(OCCO)cc2)CC1	-97.2% (active)
COCOCCn1cc(CN2CCS(=O)(=O)N(Cc3ccc(-c4ccc(OC)cc4)cc3)C(CC(C)C)C2=O)nn1 (centres undefined)	-1.8%
CCOC(=O)C(=Cc1ccccc1)C(=O)c1ccccc1	-13.1%
COC(=O)[C@H](Cc1ccccc1)NC(=O)N1CC(C)OC(C)C1 (some centres undefined)	-5.69%
